In the library only some 6.6% were active in any assay of this set; here they are far more common.
HT1080 IDH1KD tx = qHTS for induction of synthetic lethality in tumor cells producing 2HG: qHTS for the HT-1080-IDH1KD cell line; AID 686971, 2013; 360,000 tested, 2% active; HT-1080 IDH1 knockdown viability, ATP luminescence, 48 h; Potency, µM (highest dose often 46.1 µM), inactives show at the top dose activity, negative = toxicity, hits mostly cytotoxic;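 note: 0% = DMSO wells and -100% = cell-free medium wells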
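Cytotoxicity counter-line: IDH1KD HT-1080, 48 h, CellTiter-Glo. Curves classed by r2, magnitude and activity.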
KB-V1 MDR tox = qHTS assay for MDR1-selective chemotherapeutics: Primary screen using the drug-selected MDR subline cells KB-V1; KB-V1 MDR cells viability, CellTiter-Glo, 72 h; Potency, µM (doses to about 46.1 µM), usual class: cytotoxic; 400,000 tested, 3.4% active; note: % is set by controls: 0 for no effect and ±100 for the full control effect; nearly all actives have a fitted effect of over 60% in size
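Cytotoxicity toward P-gp-expressing KB-V1 cells was determined as loss of CellTiter-Glo luminescence after 72 h at 37 degrees C. Compounds were tested in quantitative HTS format across a concentration range, with curves fitted to normalized data.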
KB-3-1 tox = qHTS assay for MDR1-selective chemotherapeutics: Primary screen using the parental adenocarcinoma cell KB-3-1 | 400,000 tested, 1.4% active | Potency, µM (titrated, usually from 46.1 µM), hits mostly cytotoxic | KB-3-1 viability, CellTiter-Glo ATP luminescence, 72 h; note: % is set by controls: 0 for no effect and ±100 for the full control effect; nearly all actives have a fitted effect of over 60% in size
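Cytotoxicity in the drug-sensitive parental line KB-3-1 was scored as loss of CellTiter-Glo luminescence following 72 h incubation with compound. Values come from curve fitting of normalized concentration-response data.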
HepG2 tox-1 = qHTS for Inhibitors of TGF-b: Cytotox Counterscreen | Potency, µM (highest dose often 46.1 µM), without a hit: top-dose activity change, negative = cytotoxicity, usual class: cytotoxic | 410,000 tested, 0.76% active | AID 588856, 2011 | HepG2 CAGA-GFP viability, ATP luminescence, 18 h
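CellTiter-Glo luminescence gave cytotoxicity after 18 hours at 37 degrees C. The cells were HepG2 CAGA-GFP in 1% FBS DMEM, stimulated with 500 pg/mL TGF-beta after compound addition. %Activity was normalised to no-cell wells (complete cell-killing) and DMSO (no toxicity), and curves were fitted and classified.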
TGFb inhibitor = qHTS for Inhibitors of TGF-b; HepG2 CAGA-GFP TGF-b/SMAD3 reporter, GFP fluorescence, 18 h; TGF-beta stimulated, 500 pg/mL final; 410,000 tested, 1.2% active; Potency, µM (doses to about 46.1 µM), without a hit: at the top dose activity, negative = inhibition, actives largely listed as inhibitors; note: % is set by controls: 0 for no effect and ±100 for the full control effect; nearly all actives have a fitted effect of over 65% in size
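Per well, imaged GFP fluorescence of HEPG2 CAGA-GFP cells gives the signal; cells get compound, then TGF-beta (500 pg/mL final), 18 h at 37 degrees C; %Activity versus -TGF-beta and +DMSO controls.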
HT1080-NT tox = qHTS for induction of synthetic lethality in tumor cells producing 2HG: qHTS for the HT-1080-NT fibrosarcoma cell line; HT-1080-NT fibrosarcoma viability, CellTiter-Glo ATP luminescence, 48 h; Potency, µM (titrated, usually from 46.1 µM), inactives show top-dose activity, negative = less viability, usual class: cytotoxic; 360,000 tested, 1.6% active; AID 686970, 2013;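 note: NT is the 2HG producing partner of a matched IDH1 knockdown line; 0% = DMSO-treated cells and -100% = media-only wells without cells; nearly all actives have a fitted effect of over 55% in size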
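HT-1080-NT fibrosarcoma cells (2HG-overproducing), 750 cells/well in RPMI with 5% FBS, dosed after 2 h and incubated 48 h at 37C. CellTiter-Glo luminescence normalized to DMSO and no-cell wells; concentration-response curves fitted and classed.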
TGFb CAGA inh = qHTS for Inhibitors of TGF-b: Confirmation of Cherry Picks | shares compounds with TGFb inhibitor | AID 720534, 2013 | 1,600 tested, 63% active | HepG2 CAGA-GFP TGF-b reporter, GFP fluorescence, 18 h; cells stimulated with TGF-beta, 500 pg/mL | Potency, µM (titrated, usually from 46.1 µM), without a hit: at the top dose activity, negative = inhibition, actives largely listed as inhibitors; note: % is set by controls: 0 for no effect and ±100 for the full control effect; nearly all actives have a fitted effect of over 65% in size
HepG2 tox-2 = qHTS for Inhibitors of TGF-b: Cytotox Counterscreen for Cherry Picks; HepG2 CAGA-GFP viability, ATP luminescence, 18 h; cells stimulated with TGF-beta, 500 pg/mL; shares compounds with TGFb inhibitor; Potency, µM (highest dose often 46.1 µM), inactives show at the highest dose activity, negative = cytotoxicity, usual class: inhibitors; 1,600 tested, 27% active; note: % is set by controls: 0 for no effect and ±100 for the full control effect; nearly all actives have a fitted effect of over 70% in size
CCL64 TGFb inh = qHTS for Inhibitors of TGF-b: CCL64 Cells Orthogonal Assay for Cherry Picks; shares compounds with TGFb inhibitor; CCL64 CAGA-GFP reporter, TGF-b stimulated, GFP fluorescence, 18 h; Potency, µM (series often up to 46.1 µM), for inactives: at the highest dose activity, negative = inhibition, actives largely listed as inhibitors; 1,600 tested, 41% active; AID 720536, 2013; note: nearly all actives have a fitted effect of over 65% in size
TGFb COP inh = qHTS for Inhibitors of TGF-b: Hit Validation in HepG2 Cells using COP promoter. shares compounds with TGFb inhibitor. HepG2 COP-GFP TGF-b reporter, GFP fluorescence, 18 h; cells stimulated by added recombinant TGF-beta. Potency, µM (top dose mostly 46.1 µM), without a hit: at the highest dose activity, negative = inhibition, most hits filed as inhibitors. 1,600 tested, 3% active; note: nearly all actives have a fitted effect of over 70% in size
The depositor's hits bear a star; ! = not active in a repeat. Calls come from the whole dose curve; as a rule, active = well fitted curve in the direction sought with a large enough effect; inconclusive = small, poorly fitted or top-dose-only effect, or another doubt; inactive = no such curve, though single readings can be large; an effect the other way counts as inactive or inconclusive. Potency is the fitted concentration of half-maximal effect.

For NC(=O)c1cc([N+](=O)[O-])c(Cl)cc1NCc1ccncc1 the results were HT1080 IDH1KD tx 3.9%, KB-V1 MDR tox inactive, KB-3-1 tox inactive, HepG2 tox-1 5.7%, TGFb inhibitor inconclusive, HT1080-NT tox 0.1%, TGFb CAGA inh 18.4µM*, HepG2 tox-2 -27.6%, CCL64 TGFb inh -8.7% and TGFb COP inh 17.9%.
COc1ccc(OC)c(C2SCCN2S(=O)(=O)c2cccc(C(F)(F)F)c2)c1 (stereo not drawn) was read as HT1080 IDH1KD tx -7.0%, KB-V1 MDR tox inactive, KB-3-1 tox inactive, HepG2 tox-1 -19.6%, TGFb inhibitor inconclusive, HT1080-NT tox -6.1%, TGFb CAGA inh inconclusive, HepG2 tox-2 -21.4%, CCL64 TGFb inh -15.4% and TGFb COP inh -4.5%.
`COc1ccc(C2/C=C\CN(C(=O)C3CC3)[C@H](Cc3ccccc3)C(=O)N2Cc2ccc(F)cc2)cc1` (stereo partly drawn) gave HT1080 IDH1KD tx inconclusive, KB-V1 MDR tox inconclusive, KB-3-1 tox inactive, HepG2 tox-1 -5.3%, TGFb inhibitor 10µM*, HT1080-NT tox inconclusive, TGFb CAGA inh inconclusive, HepG2 tox-2 -24.8%, CCL64 TGFb inh inconclusive and TGFb COP inh 35.3%.
Screening CCc1ccc(CN(Cc2ccco2)C(=O)COc2ccc(Cl)cc2C)cc1 returned HepG2 tox-1 -32.1% and TGFb inhibitor -16.3%.
For COc1ccc(OC)c(NC(=O)c2nc(S(=O)(=O)Cc3ccccc3)ncc2Cl)c1 the results were HT1080 IDH1KD tx 3.66µM*, KB-V1 MDR tox inconclusive, KB-3-1 tox 4.11µM*, HepG2 tox-1 7.94µM*, TGFb inhibitor 3.55µM*, HT1080-NT tox 4.61µM*, TGFb CAGA inh 4.61µM*, HepG2 tox-2 6.51µM*, CCL64 TGFb inh 3.66µM* and TGFb COP inh 10.3µM*.
For C#CCN(C[C@H]1[C@H](OC(=O)Nc2c(C)noc2C)[C@H](OC(=O)Nc2c(C)noc2C)C[C@@H](C(=O)OC)[C@H]1C(=O)OC)S(=O)(=O)c1ccc(C)cc1 the results were HT1080 IDH1KD tx 2.4%, KB-V1 MDR tox inactive, KB-3-1 tox inactive, HepG2 tox-1 -13.6%, TGFb inhibitor -3.6% and HT1080-NT tox 0.1%.
Screening O=C(CSc1nnc(-c2ccc(F)cc2)c2ccccc12)Nc1ccccc1 returned HT1080 IDH1KD tx -18.6%, KB-V1 MDR tox inactive, KB-3-1 tox inactive, HepG2 tox-1 -4.2%, TGFb inhibitor 12.6µM*, HT1080-NT tox -10.1%, TGFb CAGA inh 14.6µM*, HepG2 tox-2 -5.0%, CCL64 TGFb inh -10.1% and TGFb COP inh -13.5%.
`COc1ccc(Cc2c(-c3cccc(Br)c3)nc3ccc(Br)cn23)c(C)c1` gave HT1080 IDH1KD tx 0.0%, KB-V1 MDR tox inactive, KB-3-1 tox inactive, HepG2 tox-1 -25.5%, TGFb inhibitor inconclusive, HT1080-NT tox -11.0%, TGFb CAGA inh inconclusive, HepG2 tox-2 inconclusive, CCL64 TGFb inh inconclusive and TGFb COP inh -3.1%.
Screening COc1ccc(C(=O)CC(=O)c2ccccc2O)cc1 returned HT1080 IDH1KD tx inconclusive, KB-V1 MDR tox inactive, KB-3-1 tox inactive, HepG2 tox-1 -21.4%, TGFb inhibitor -0.1% and HT1080-NT tox inconclusive.
Cc1cccc(COCC(Cc2ccccc2)N2CCN(C(=O)c3cc(Cl)cc(Cl)c3)CCC2=O)c1 (stereo not drawn) was read as HT1080 IDH1KD tx inconclusive, KB-V1 MDR tox inactive, KB-3-1 tox inconclusive, HepG2 tox-1 -26.1%, TGFb inhibitor 12.6µM*, HT1080-NT tox inconclusive, TGFb CAGA inh 8.2µM*, HepG2 tox-2 inconclusive, CCL64 TGFb inh 13µM* and TGFb COP inh 36.4%.
Screening CC(C)NC(=O)N1CC(c2ccccc2)C(c2ccc(Cl)cc2)=N1 (stereo not drawn) returned HT1080 IDH1KD tx -2.2%, KB-V1 MDR tox inconclusive, KB-3-1 tox inactive, HepG2 tox-1 -15.9%, TGFb inhibitor -13.3% and HT1080-NT tox -4.6%.
Screening COc1ccccc1Cc1c(-c2ccc(F)cc2)nc2ccc(Br)cn12 returned HT1080 IDH1KD tx inconclusive, KB-V1 MDR tox inactive, KB-3-1 tox inconclusive, HepG2 tox-1 -32.2%, TGFb inhibitor 10µM*, HT1080-NT tox inconclusive, TGFb CAGA inh inconclusive, HepG2 tox-2 inconclusive, CCL64 TGFb inh inconclusive and TGFb COP inh 43.3%.
For NC(Cc1ccc(C(F)(F)F)cc1)c1csc(Nc2ccc(C(=O)NCCCO)cn2)n1 (stereo not drawn) the results were HT1080 IDH1KD tx inconclusive, KB-V1 MDR tox inactive, KB-3-1 tox inconclusive, HepG2 tox-1 -90.9%, TGFb inhibitor inconclusive and HT1080-NT tox inconclusive.
`O=C(Nc1ccc(Nc2ccccc2)cc1)c1ccc(Cl)c([N+](=O)[O-])c1` gave HT1080 IDH1KD tx inconclusive, KB-V1 MDR tox inactive, KB-3-1 tox inactive, HepG2 tox-1 -56.0%, TGFb inhibitor inconclusive and HT1080-NT tox -26.3%.
For CCOc1ccccc1CNS(=O)(=O)c1ccc(-c2cnc(C3CC3)o2)cc1 the results were HT1080 IDH1KD tx 1.16µM*, KB-V1 MDR tox 1.46µM*!, KB-3-1 tox 1.16µM*, HepG2 tox-1 -27.7%, TGFb inhibitor 10µM*, HT1080-NT tox 7.31µM*, TGFb CAGA inh 5.8µM*, HepG2 tox-2 inconclusive, CCL64 TGFb inh 8.2µM* and TGFb COP inh -10.4%.

Screening results (PubChem)
